Legend:
Assay in all cases: log2 ratio of Biotin-Ahx-Ub-VS probe labelling (fragment/DMSO); higher = less target engagement (more negative = stronger competition), active = hit call of the paper (q ≤ 0.05, log2 ratio ≤ -1)
Conditions in all cases: compound concentration: 200 uM; treatment time: 3 h
USP42 = target: T1, USP42 (UniProt Q9H9J4)
T1 sequence (whole entry): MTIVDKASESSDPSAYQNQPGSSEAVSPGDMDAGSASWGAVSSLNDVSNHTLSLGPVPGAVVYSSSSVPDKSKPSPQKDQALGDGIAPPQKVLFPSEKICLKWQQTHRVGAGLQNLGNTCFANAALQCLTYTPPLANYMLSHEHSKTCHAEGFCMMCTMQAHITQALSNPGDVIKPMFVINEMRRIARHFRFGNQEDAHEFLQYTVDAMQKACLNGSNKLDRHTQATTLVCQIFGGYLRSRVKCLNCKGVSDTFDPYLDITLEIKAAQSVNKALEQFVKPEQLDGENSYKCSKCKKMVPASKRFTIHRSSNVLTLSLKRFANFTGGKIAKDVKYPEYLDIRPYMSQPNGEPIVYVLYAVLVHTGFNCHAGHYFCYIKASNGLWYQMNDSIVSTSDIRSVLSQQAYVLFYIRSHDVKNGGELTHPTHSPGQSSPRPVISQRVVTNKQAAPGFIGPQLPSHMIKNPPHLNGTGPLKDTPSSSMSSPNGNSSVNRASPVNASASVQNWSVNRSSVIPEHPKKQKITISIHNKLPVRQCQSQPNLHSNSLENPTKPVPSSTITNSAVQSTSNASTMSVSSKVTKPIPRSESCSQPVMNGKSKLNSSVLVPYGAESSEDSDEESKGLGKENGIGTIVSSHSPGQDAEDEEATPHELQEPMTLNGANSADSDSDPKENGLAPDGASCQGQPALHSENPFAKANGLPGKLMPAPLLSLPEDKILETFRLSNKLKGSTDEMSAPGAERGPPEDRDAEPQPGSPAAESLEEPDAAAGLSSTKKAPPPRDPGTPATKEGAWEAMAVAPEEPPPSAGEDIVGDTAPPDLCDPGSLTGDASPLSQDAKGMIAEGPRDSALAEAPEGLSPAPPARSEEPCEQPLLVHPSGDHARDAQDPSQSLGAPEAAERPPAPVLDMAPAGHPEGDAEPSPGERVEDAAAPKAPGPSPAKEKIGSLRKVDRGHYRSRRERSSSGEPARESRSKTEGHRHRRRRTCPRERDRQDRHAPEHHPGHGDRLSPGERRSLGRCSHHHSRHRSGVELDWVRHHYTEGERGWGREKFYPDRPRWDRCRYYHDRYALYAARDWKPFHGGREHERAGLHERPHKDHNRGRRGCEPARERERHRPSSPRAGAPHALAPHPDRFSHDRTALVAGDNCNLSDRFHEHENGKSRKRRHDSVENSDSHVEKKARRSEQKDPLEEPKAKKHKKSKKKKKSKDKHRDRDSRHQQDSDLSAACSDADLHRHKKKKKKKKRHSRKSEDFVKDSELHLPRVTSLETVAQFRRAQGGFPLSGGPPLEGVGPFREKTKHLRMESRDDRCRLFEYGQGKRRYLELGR
Outline: (§1)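 Each value is an average log2 ratio of fragment to vehicle, tested by unpaired t-test. The underlying Spectronaut label-free quantities were global-median-normalised, and only proteins with ≥2 unique peptides were included. Triplicate HEK293T lysate samples (495 µg) were exposed to fragment at 200 µM or vehicle for 3 h, then to Biotin-Ahx-Ub-VS at 0.5 µM final for 1 h, before NeutrAvidin enrichment of labelled DUBs, LysC and trypsin digestion, and diaPASEF LC-MS/MS.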

USP46 = USP46 (UniProt P62068)
Outline: as §1

USP47 = target: T2, USP47 (UniProt Q96K76)
T2 sequence (whole entry): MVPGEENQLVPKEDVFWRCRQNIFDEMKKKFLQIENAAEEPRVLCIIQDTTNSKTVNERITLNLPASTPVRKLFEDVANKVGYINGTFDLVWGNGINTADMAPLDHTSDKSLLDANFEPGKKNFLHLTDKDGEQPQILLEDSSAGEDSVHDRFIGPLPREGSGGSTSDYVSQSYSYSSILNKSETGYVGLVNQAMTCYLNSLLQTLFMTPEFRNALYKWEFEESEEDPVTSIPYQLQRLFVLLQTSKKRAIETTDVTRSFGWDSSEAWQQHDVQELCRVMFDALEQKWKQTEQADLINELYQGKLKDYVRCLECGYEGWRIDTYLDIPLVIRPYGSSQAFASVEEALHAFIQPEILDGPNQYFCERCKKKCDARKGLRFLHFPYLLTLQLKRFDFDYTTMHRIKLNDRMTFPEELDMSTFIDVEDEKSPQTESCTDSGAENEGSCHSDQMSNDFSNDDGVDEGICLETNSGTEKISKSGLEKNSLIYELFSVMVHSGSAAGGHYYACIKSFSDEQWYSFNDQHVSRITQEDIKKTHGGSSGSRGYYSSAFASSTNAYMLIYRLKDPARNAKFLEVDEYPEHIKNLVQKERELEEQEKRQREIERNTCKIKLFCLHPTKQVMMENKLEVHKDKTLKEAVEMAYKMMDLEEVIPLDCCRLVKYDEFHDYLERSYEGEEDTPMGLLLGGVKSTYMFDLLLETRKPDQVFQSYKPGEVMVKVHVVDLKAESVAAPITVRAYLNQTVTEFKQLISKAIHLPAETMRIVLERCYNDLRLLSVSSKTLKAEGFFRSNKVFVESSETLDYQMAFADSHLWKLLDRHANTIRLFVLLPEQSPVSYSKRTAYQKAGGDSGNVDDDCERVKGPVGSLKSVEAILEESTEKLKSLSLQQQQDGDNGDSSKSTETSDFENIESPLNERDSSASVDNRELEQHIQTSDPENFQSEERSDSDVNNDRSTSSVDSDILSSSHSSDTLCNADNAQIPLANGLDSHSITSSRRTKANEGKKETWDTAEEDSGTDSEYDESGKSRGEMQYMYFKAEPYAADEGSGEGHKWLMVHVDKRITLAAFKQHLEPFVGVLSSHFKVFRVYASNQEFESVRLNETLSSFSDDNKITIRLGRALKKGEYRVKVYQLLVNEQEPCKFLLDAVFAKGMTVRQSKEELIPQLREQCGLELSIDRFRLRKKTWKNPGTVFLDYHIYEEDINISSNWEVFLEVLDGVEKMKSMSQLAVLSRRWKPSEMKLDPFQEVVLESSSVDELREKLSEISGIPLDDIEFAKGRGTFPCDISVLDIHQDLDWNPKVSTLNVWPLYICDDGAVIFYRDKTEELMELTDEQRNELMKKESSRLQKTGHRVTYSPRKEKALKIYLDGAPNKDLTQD
Outline: as §1

USP48 = target: T3, USP48 (UniProt Q86UV5)
T3 sequence (whole entry): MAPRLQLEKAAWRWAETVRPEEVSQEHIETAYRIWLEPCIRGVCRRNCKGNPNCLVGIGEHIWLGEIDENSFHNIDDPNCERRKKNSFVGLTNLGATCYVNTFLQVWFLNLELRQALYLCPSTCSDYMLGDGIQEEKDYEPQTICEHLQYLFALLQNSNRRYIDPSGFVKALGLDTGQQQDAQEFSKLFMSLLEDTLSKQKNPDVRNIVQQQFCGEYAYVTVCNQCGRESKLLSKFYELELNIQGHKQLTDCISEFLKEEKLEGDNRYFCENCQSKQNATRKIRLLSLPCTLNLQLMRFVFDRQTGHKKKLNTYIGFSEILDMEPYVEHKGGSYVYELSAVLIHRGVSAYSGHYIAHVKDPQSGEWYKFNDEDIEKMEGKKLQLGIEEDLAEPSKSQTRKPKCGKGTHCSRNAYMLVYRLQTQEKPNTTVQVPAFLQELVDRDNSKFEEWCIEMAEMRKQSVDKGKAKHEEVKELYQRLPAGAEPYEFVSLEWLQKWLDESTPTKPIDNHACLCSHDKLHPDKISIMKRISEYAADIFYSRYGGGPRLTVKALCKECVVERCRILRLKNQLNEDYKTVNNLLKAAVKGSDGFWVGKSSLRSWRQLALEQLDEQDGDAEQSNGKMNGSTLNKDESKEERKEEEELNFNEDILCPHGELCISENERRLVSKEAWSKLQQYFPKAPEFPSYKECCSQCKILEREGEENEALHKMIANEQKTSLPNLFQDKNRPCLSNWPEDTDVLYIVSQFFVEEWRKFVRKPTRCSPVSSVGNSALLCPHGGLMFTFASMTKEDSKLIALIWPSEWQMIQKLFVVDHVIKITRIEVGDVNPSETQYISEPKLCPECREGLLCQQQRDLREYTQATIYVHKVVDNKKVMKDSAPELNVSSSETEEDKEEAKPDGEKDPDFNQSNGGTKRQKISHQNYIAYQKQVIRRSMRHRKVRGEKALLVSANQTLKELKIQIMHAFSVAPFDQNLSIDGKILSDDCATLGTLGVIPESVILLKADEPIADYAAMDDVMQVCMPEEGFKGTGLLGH
Outline: as §1

USP5 = target: T4, USP5 (UniProt P45974)
T4 sequence (whole entry): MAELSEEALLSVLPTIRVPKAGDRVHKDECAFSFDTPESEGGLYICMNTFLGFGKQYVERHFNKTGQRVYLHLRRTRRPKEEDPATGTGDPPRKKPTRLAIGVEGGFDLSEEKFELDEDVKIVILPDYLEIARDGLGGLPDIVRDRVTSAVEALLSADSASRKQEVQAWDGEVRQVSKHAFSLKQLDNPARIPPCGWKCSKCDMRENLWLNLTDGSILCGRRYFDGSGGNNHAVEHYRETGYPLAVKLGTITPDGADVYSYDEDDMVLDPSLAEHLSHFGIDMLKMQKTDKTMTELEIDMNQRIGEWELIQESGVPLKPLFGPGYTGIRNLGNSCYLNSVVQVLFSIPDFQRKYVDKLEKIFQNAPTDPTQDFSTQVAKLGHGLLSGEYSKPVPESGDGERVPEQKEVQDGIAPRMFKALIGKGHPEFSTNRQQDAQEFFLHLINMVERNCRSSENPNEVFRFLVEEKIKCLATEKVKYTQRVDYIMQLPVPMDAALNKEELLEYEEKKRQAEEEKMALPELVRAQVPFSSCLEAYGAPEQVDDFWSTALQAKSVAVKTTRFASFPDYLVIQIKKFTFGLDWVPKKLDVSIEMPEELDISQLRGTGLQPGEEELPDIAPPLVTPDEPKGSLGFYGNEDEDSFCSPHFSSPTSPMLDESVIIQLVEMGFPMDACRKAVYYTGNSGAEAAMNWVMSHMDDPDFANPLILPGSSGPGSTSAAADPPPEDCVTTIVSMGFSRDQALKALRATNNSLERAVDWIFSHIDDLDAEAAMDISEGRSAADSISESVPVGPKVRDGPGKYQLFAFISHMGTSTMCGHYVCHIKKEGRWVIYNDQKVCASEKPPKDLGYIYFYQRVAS
Outline: as §1

USP54 = USP54 (UniProt Q70EL1)
Outline: as §1

USP7 = USP7 (UniProt Q93009)
Outline: as §1

USP8 = target: T5, USP8 (UniProt P40818)
T5 sequence (whole entry): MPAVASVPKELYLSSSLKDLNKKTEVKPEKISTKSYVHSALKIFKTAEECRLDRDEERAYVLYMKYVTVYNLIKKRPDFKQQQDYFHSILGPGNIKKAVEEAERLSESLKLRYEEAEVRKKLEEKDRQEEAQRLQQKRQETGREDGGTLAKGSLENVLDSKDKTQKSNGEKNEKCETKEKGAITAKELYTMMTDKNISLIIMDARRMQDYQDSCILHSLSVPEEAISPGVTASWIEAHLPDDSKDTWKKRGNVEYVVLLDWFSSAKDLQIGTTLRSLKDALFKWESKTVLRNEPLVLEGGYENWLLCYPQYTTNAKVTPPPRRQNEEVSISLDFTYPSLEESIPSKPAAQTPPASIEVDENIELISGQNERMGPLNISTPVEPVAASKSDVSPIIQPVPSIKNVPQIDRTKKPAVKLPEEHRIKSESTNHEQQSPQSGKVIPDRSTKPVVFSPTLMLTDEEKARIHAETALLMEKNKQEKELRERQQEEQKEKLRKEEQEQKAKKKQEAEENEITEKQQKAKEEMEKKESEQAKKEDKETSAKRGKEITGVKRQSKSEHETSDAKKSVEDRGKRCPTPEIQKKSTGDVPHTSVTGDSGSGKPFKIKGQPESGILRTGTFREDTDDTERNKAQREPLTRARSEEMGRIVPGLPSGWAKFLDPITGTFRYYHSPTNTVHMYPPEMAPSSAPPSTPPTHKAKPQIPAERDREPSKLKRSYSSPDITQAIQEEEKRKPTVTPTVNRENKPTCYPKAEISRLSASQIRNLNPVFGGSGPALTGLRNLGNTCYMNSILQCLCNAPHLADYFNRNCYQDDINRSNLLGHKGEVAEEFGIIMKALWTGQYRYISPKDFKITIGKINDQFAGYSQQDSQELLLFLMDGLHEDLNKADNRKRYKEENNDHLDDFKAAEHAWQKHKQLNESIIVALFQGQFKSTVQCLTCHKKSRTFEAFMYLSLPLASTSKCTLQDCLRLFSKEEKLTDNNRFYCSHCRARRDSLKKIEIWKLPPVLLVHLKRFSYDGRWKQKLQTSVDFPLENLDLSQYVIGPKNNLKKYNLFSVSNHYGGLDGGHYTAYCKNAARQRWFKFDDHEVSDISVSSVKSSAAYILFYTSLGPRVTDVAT
Outline: as §1

USP9X = USP9X (UniProt Q93008)
Outline: as §1

UniProt O00487 = target: UniProt O00487
Outline: as §1

Measured: log2 ratio of Biotin-Ahx-Ub-VS probe labelling

USP46, sequence (P62068 whole entry): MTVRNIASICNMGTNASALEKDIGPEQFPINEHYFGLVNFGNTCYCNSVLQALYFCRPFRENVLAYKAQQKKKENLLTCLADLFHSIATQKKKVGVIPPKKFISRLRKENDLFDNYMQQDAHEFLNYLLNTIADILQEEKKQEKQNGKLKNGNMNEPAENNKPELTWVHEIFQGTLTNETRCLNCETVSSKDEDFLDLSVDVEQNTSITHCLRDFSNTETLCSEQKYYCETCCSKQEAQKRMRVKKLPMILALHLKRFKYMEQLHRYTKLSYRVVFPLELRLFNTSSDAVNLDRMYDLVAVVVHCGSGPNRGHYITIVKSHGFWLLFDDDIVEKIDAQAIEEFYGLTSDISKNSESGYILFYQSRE
USP7, sequence (Q93009 whole entry, looked up): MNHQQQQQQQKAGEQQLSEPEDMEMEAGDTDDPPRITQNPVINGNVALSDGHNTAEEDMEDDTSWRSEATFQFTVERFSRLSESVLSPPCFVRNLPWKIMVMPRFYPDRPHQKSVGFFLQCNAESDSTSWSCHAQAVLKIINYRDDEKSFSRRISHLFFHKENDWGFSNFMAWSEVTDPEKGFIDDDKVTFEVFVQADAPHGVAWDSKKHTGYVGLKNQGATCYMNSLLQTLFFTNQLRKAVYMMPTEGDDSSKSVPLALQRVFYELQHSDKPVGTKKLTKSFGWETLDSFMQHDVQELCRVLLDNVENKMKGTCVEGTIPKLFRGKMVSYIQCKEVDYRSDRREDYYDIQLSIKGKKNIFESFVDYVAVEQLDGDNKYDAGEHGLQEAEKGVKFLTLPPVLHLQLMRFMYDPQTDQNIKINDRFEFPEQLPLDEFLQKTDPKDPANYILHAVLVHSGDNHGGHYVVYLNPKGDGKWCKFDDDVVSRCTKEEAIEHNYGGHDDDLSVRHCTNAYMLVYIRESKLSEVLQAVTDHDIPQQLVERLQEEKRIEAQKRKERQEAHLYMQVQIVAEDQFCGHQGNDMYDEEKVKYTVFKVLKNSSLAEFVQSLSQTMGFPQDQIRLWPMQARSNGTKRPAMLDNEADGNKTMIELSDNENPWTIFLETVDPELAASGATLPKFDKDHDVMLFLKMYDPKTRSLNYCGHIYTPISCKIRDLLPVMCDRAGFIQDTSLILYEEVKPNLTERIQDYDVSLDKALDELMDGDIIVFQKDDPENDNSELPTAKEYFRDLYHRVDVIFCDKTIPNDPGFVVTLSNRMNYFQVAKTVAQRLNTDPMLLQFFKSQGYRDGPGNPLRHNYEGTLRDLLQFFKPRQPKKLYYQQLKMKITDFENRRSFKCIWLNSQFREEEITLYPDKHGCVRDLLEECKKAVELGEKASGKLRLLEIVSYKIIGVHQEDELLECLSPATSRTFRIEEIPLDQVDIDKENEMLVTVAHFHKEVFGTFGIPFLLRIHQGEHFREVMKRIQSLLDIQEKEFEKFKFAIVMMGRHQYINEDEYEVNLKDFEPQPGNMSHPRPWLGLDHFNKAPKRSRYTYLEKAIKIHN
USP9X, sequence (Q93008 whole entry): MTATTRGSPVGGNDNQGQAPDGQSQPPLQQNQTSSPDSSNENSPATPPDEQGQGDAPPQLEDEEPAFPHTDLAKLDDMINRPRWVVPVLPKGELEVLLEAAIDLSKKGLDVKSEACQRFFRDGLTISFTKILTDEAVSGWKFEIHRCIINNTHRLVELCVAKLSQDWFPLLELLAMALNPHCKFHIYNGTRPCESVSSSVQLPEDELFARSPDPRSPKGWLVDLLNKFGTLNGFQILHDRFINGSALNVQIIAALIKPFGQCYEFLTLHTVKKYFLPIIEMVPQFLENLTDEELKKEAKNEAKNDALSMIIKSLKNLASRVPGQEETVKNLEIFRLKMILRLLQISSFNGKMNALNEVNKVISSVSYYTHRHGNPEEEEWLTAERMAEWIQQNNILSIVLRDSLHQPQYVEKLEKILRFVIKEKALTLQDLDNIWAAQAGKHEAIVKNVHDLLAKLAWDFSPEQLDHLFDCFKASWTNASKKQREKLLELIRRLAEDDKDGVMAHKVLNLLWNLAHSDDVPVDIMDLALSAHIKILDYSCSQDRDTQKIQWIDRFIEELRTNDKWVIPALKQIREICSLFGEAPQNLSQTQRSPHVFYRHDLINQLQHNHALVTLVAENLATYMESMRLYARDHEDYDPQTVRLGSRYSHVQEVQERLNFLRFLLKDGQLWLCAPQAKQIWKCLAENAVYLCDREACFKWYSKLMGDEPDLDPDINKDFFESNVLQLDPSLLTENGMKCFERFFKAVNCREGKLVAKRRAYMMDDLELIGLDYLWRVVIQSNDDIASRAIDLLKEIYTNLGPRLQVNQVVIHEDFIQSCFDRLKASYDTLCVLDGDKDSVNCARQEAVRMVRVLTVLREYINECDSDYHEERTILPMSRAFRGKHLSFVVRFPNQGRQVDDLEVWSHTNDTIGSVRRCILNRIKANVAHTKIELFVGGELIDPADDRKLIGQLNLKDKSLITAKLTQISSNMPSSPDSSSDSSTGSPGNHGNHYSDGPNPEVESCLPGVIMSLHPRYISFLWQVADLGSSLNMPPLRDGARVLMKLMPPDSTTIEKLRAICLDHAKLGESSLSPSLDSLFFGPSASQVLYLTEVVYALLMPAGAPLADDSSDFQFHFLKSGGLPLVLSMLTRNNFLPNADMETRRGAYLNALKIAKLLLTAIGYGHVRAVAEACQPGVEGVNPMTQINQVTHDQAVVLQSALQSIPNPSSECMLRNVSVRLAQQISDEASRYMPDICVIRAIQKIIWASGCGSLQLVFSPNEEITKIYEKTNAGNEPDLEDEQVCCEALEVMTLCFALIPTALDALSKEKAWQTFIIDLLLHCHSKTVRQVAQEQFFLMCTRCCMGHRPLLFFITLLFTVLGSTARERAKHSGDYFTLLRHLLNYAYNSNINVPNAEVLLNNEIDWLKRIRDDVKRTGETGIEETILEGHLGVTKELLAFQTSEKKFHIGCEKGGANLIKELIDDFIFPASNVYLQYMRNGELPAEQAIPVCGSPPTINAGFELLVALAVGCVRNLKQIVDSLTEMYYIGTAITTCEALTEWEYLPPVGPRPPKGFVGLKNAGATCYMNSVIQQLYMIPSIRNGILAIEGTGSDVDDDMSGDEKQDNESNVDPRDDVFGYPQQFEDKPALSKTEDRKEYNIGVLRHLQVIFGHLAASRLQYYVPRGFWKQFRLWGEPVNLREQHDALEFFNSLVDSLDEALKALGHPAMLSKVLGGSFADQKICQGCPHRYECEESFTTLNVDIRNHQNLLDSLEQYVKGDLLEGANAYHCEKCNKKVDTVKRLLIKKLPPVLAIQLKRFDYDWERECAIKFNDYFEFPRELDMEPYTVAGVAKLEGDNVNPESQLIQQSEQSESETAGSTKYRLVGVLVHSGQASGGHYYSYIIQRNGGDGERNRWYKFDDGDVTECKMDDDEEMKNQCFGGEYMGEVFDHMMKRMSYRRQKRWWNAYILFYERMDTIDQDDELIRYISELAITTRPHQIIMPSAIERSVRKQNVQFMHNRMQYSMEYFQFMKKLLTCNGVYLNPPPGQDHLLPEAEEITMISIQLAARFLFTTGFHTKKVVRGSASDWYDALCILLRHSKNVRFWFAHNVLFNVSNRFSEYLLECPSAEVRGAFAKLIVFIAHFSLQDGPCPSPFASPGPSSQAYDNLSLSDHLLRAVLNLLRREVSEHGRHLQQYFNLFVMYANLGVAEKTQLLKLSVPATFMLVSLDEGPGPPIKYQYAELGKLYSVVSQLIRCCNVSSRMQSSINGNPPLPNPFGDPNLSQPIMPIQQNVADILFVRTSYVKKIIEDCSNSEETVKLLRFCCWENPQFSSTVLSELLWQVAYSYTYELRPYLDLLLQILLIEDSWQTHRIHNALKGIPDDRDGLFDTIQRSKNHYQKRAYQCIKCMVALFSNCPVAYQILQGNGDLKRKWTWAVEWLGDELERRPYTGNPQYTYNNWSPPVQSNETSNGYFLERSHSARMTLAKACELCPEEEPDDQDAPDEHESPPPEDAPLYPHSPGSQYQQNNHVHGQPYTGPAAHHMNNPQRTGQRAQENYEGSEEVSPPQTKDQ
UniProt O00487, sequence (O00487 whole entry): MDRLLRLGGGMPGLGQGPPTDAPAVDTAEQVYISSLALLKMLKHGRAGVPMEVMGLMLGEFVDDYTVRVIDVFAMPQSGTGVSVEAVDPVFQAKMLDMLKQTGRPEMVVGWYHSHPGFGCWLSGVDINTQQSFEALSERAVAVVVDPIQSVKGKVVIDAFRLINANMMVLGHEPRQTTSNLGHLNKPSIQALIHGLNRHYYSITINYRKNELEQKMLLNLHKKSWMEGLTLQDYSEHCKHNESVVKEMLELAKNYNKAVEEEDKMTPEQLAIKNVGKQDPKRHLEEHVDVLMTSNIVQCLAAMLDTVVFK

Cl.Cn1ncc2c1CC(NC(=O)CCl)CC2 (stereo not given)
inactive: USP42 0.421 | USP46 0.116 | USP47 0.118 | USP48 0.191 | USP5 0.0298 | USP54 -0.146 | USP7 -0.063 | USP8 -0.0427 | USP9X -0.0203 | UniProt O00487 -0.0601

O=C(CCl)N1CCOC2(CCC2)CC1
inactive: USP42 -0.307 | USP46 0.0174 | USP47 -0.785 | USP48 -0.374 | USP5 0.235 | USP54 -0.505 | USP7 -0.145 | USP8 -0.275 | USP9X -0.0935 | UniProt O00487 0.0511

O=C(CCl)NCc1ccc2c(c1)OCO2
inactive: USP42 0.271 | USP46 0.12 | USP47 0.0619 | USP48 -0.33 | USP5 0.376 | USP54 0.581 | USP7 -0.297 | USP8 -0.155 | USP9X -0.147 | UniProt O00487 -0.108

O=C(CCl)N1CCN2C(=O)CCC2C1 (stereo not given)
inactive: USP42 -0.359 | USP46 0.247 | USP47 -0.0244 | USP48 -0.154 | USP5 0.153 | USP54 0.776 | USP7 -0.0819 | USP8 -0.376 | USP9X -0.098 | UniProt O00487 -0.0865

— the supplement of paper PMC11732987, “Enantioselective OTUD7B fragment discovery through chemoproteomics screening and high-throughput optimisation” (Communications Chemistry, 2025)
